Experimental data from PubChem BioAssay AID1159580 (chemical genetic matrix, 2015).
Where “and” joins values, the source holds several entries; their conditions need not be identical. Identical values can stand only once. About 2,000 (36%) of roughly 5,500 compounds were called active. Inconclusive results (about 18%) are left out. The list shows a part of the results. Unmarked numbers belong to inactive results. Rule as the data show it: active = normalized growth mostly below about 0.91 (no sharp cut-off); inconclusive = no clear call, values can overlap the other calls; inactive = mostly above about 0.92.

Experiment: chemical genetic growth profiling, strain panel (AID 1159580);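 also: tested at 20 µM; growth read once vehicle control cultures reached saturation at 30 °C; 1 = growth at the plate median or of vehicle wells; lower values mean less growth of the strain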
Details: S. cerevisiae deletion strains, growth OD

## CC(=O)O[C@H]1C[C@@H](OC(C)=O)C(C)(C)C2C[C@@H](O)[C@]3(C)C(CC[C@@]4(C)[C@H](c5ccoc5)OC(=O)[C@H]5O[C@]543)[C@]21C (stereo partly specified)
Locus YAL021C, strain ccr4, stronger effect = lower value
  normalized growth: 1.05
Locus YAL026C, strain drs2, stronger effect = lower value
  normalized growth: 0.985
Locus YAL030W, strain snc1, stronger effect = lower value
  normalized growth: 0.995
Locus YBL061C, strain skt5, stronger effect = lower value
  normalized growth: 0.992
Locus YBR009C, strain hhf1, stronger effect = lower value
  normalized growth: 1
Locus YBR021W, strain FUR4, stronger effect = lower value
  normalized growth: 1.01
Locus YBR023C, strain chs3, stronger effect = lower value
  normalized growth: 1
Locus YBR171W, strain sec66, stronger effect = lower value
  normalized growth: 0.96
Locus YBR229C, strain ROT2, stronger effect = lower value
  normalized growth: 0.947
Locus YBR231C, strain swc5, stronger effect = lower value
  normalized growth: 0.977
Locus YBR279W, strain paf1, stronger effect = lower value
  normalized growth: 0.996
Locus YCL011C, strain gbp2, stronger effect = lower value
  normalized growth: 0.996
Locus YCL016C, strain dcc1, stronger effect = lower value
  normalized growth: 1.03
Locus YCL029C, strain bik1, stronger effect = lower value
  normalized growth: 0.971
Locus YCL069W, strain vba3, stronger effect = lower value
  normalized growth: 0.969
Locus YCR088W, strain abp1, stronger effect = lower value
  normalized growth: 0.983
Locus YDL005C, strain med2, stronger effect = lower value
  normalized growth: 1.01
Locus YDL035C, strain GPR1, stronger effect = lower value
  normalized growth: 0.965
Locus YDL040C, strain nat1, stronger effect = lower value
  normalized growth: 0.976
Locus YDL074C, strain BRE1, stronger effect = lower value
  normalized growth: 0.939
Locus YDL101C, strain DUN1, stronger effect = lower value
  normalized growth: 0.992
Locus YDL185W, strain tfp1, stronger effect = lower value
  normalized growth: 0.956
Locus YDL192W, strain arf1, stronger effect = lower value
  normalized growth: 0.977
Locus YDR001C, strain nth1, stronger effect = lower value
  normalized growth: 0.989
Locus YDR069C, strain doa4, stronger effect = lower value
  normalized growth: 0.981
Locus YDR101C, strain arx1, stronger effect = lower value
  normalized growth: 0.954
Locus YDR137W, strain rgp1, stronger effect = lower value
  normalized growth: 0.987
Locus YDR159W, strain sac3, stronger effect = lower value
  normalized growth: 0.936
Locus YDR162C, strain NBP2, stronger effect = lower value
  normalized growth: 0.948
Locus YDR195W, strain ref2
  normalized growth: 0.935
Locus YDR297W, strain sur2, stronger effect = lower value
  normalized growth: 0.992
Locus YDR318W, strain mcm21, stronger effect = lower value
  normalized growth: 0.982
Locus YDR334W, strain swr1, stronger effect = lower value
  normalized growth: 0.993
Locus YDR335W, strain msn5, stronger effect = lower value
  normalized growth: 0.99
Locus YDR388W, stronger effect = lower value
  normalized growth: 0.99
Locus YDR392W, strain spt3, stronger effect = lower value
  normalized growth: 0.966
Locus YDR502C, strain sam2, stronger effect = lower value
  normalized growth: 0.996
Locus YEL003W, strain gim4, stronger effect = lower value
  normalized growth: 0.977
Locus YEL037C, strain rad23, stronger effect = lower value
  normalized growth: 0.989
Locus YEL061C, strain CIN8 (second series), stronger effect = lower value
  normalized growth: 0.982
Locus YER015W, strain faa2, stronger effect = lower value
  normalized growth: 0.997
Locus YER016W, strain bim1, stronger effect = lower value
  normalized growth: 0.977
Locus YER110C, stronger effect = lower value
  normalized growth: 0.966
Locus YER111C, strain swi4, stronger effect = lower value
  normalized growth: 0.975
Locus YER155C, strain BEM2 (second series), stronger effect = lower value
  normalized growth: 1.02
Locus YER155C, strain BEM2, stronger effect = lower value
  normalized growth: 1.02
Locus YER167W, strain BCK2, stronger effect = lower value
  normalized growth: 0.995
Locus YFR010W, strain ubp6, stronger effect = lower value
  normalized growth: 0.963
Locus YGL078C, strain dbp3, stronger effect = lower value
  normalized growth: 0.978
Locus YGL086W, strain mad1, stronger effect = lower value
  normalized growth: 0.997
Locus YGL167C, strain pmr1, stronger effect = lower value
  normalized growth: 1
Locus YGL173C, strain kem1, stronger effect = lower value
  normalized growth: 0.962
Locus YGL227W, strain vid30, stronger effect = lower value
  normalized growth: 0.986
Locus YGL240W, strain doc1, stronger effect = lower value
  normalized growth: 0.973
Locus YGL248W, strain PDE1, stronger effect = lower value
  normalized growth: 0.97
Locus YGL253W, strain hxk2, stronger effect = lower value
  normalized growth: 0.897 (active)
Locus YGR078C, strain PAC10, stronger effect = lower value
  normalized growth: 1.01
Locus YGR135W, strain pre9, stronger effect = lower value
  normalized growth: 1.04
Locus YGR252W, strain gcn5, stronger effect = lower value
  normalized growth: 0.941
Locus YHR013C, strain ard1, stronger effect = lower value
  normalized growth: 0.997
Locus YHR027C, strain rpn1, stronger effect = lower value
  normalized growth: 0.986
Locus YHR030C, strain SLT2, stronger effect = lower value
  normalized growth: 0.982
Locus YHR079C, strain IRE1 (second series), stronger effect = lower value
  normalized growth: 0.986
Locus YHR079C, strain IRE1, stronger effect = lower value
  normalized growth: 0.999
Locus YHR094C, strain hxt1, stronger effect = lower value
  normalized growth: 0.975
Locus YHR129C, strain ARP1, stronger effect = lower value
  normalized growth: 0.988
Locus YHR142W, strain chs7, stronger effect = lower value
  normalized growth: 0.977
Locus YHR200W, strain rpn10, stronger effect = lower value
  normalized growth: 0.979
Locus YIL066C, strain RNR3, stronger effect = lower value
  normalized growth: 0.935
Locus YIL073C, strain SPO22, stronger effect = lower value
  normalized growth: 0.893
Locus YIL125W, strain kgd1, stronger effect = lower value
  normalized growth: 0.989
Locus YIR030C, strain dcg1, stronger effect = lower value
  normalized growth: 0.989
Locus YJL092W, strain hpr5, stronger effect = lower value
  normalized growth: 0.99
Locus YJL095W, strain BCK1 (second series), stronger effect = lower value
  normalized growth: 0.973
Locus YJL095W, strain BCK1, stronger effect = lower value
  normalized growth: 1.03 and 0.979
Locus YJL115W, strain asf1, stronger effect = lower value
  normalized growth: 0.996
Locus YJL129C, strain trk1, stronger effect = lower value
  normalized growth: 0.96
Locus YJL134W, strain LCB3, stronger effect = lower value
  normalized growth: 0.977
Locus YJL154C, strain vps35, stronger effect = lower value
  normalized growth: 0.995
Locus YJL164C, strain tpk1, stronger effect = lower value
  normalized growth: 1.01
Locus YJL166W, strain qcr8, stronger effect = lower value
  normalized growth: 0.955
Locus YJL168C, strain set2, stronger effect = lower value
  normalized growth: 0.995
Locus YJL187C, strain SWE1 (second series), stronger effect = lower value
  normalized growth: 1.01
Locus YJR043C, strain POL32, stronger effect = lower value
  normalized growth: 0.942
Locus YJR066W, strain TOR1, stronger effect = lower value
  normalized growth: 0.935
Locus YKL009W, strain mrt4, stronger effect = lower value
  normalized growth: 0.955
Locus YKL068W, stronger effect = lower value
  normalized growth: 0.969
Locus YKL085W, strain MDH1 (second series), stronger effect = lower value
  normalized growth: 0.987
Locus YKL085W, strain MDH1, stronger effect = lower value
  normalized growth: 0.987
Locus YKL160W, strain elf1, stronger effect = lower value
  normalized growth: 1.04
Locus YKL190W, strain CNB1, stronger effect = lower value
  normalized growth: 0.996
Locus YKR001C, strain vps1, stronger effect = lower value
  normalized growth: 0.978
Locus YKR026C, strain gcn3, stronger effect = lower value
  normalized growth: 1.05
Locus YKR091W, strain srl3, stronger effect = lower value
  normalized growth: 1
Locus YLL001W, strain dnm1, stronger effect = lower value
  normalized growth: 0.971
Locus YLL026W, stronger effect = lower value
  normalized growth: 0.994
Locus YLL041C, strain sdh2, stronger effect = lower value
  normalized growth: 0.989
Locus YLR027C, strain aat2, stronger effect = lower value
  normalized growth: 1.01
Locus YLR039C, strain RIC1, stronger effect = lower value
  normalized growth: 0.97
Locus YLR058C, strain SHM2, stronger effect = lower value
  normalized growth: 0.973
Locus YLR102C, strain apc9, stronger effect = lower value
  normalized growth: 0.973
Locus YLR113W, strain HOG1, stronger effect = lower value
  normalized growth: 1.02
Locus YLR221C, strain rsa3, stronger effect = lower value
  normalized growth: 0.969
Locus YLR258W, strain gsy2, stronger effect = lower value
  normalized growth: 0.992
Locus YLR262C, strain YPT6 (second series), stronger effect = lower value
  normalized growth: 0.985
Locus YLR268W, strain sec22, stronger effect = lower value
  normalized growth: 0.954
Locus YLR320W, strain mms22, stronger effect = lower value
  normalized growth: 0.978
Locus YLR330W, strain CHS5, stronger effect = lower value
  normalized growth: 0.992
Locus YLR342W, strain FKS1, stronger effect = lower value
  normalized growth: 1.01
Locus YLR357W, strain rsc2, stronger effect = lower value
  normalized growth: 1.04
Locus YLR370C, strain arc18, stronger effect = lower value
  normalized growth: 0.973
Locus YLR371W, strain rom2, stronger effect = lower value
  normalized growth: 0.986
Locus YLR384C, strain iki3, stronger effect = lower value
  normalized growth: 0.971
Locus YLR418C, strain cdc73, stronger effect = lower value
  normalized growth: 0.976
Locus YML016C, strain PPZ1, stronger effect = lower value
  normalized growth: 0.969
Locus YML032C, strain rad52, stronger effect = lower value
  normalized growth: 0.952
Locus YML120C, strain ndi1, stronger effect = lower value
  normalized growth: 1.01
Locus YML124C, strain tub3, stronger effect = lower value
  normalized growth: 0.992
Locus YMR058W, strain fet3, stronger effect = lower value
  normalized growth: 0.999
Locus YMR078C, strain ctf18, stronger effect = lower value
  normalized growth: 0.971
Locus YMR125W, strain sto1, stronger effect = lower value
  normalized growth: 1.01
Locus YMR129W, stronger effect = lower value
  normalized growth: 0.987
Locus YMR205C, strain PFK2, stronger effect = lower value
  normalized growth: 1.05
Locus YMR223W, strain ubp8, stronger effect = lower value
  normalized growth: 0.978
Locus YMR231W, strain pep5, stronger effect = lower value
  normalized growth: 0.971
Locus YMR307W, strain GAS1, stronger effect = lower value
  normalized growth: 1.01
Locus YNL067W, strain RPL9B, stronger effect = lower value
  normalized growth: 1.03
Locus YNL071W, strain lat1, stronger effect = lower value
  normalized growth: 0.984
Locus YNL128W, strain TEP1, stronger effect = lower value
  normalized growth: 0.954
Locus YNL153C, strain GIM3, stronger effect = lower value
  normalized growth: 1.01
Locus YNL183C, strain NPR1, stronger effect = lower value
  normalized growth: 0.944
Locus YNL209W, strain ssb2, stronger effect = lower value
  normalized growth: 0.999
Locus YNL233W, strain BNI4, stronger effect = lower value
  normalized growth: 1.02
Locus YNL248C, strain rpa49, stronger effect = lower value
  normalized growth: 0.962
Locus YNL250W, strain rad50, stronger effect = lower value
  normalized growth: 0.982
Locus YNL271C, strain bni1, stronger effect = lower value
  normalized growth: 0.983
Locus YNL298W, strain CLA4, stronger effect = lower value
  normalized growth: 0.993
Locus YNL307C, strain MCK1, stronger effect = lower value
  normalized growth: 0.99
Locus YNL322C, strain KRE1 (second series), stronger effect = lower value
  normalized growth: 0.987
Locus YNL322C, strain KRE1, stronger effect = lower value
  normalized growth: 0.987
Locus YNR049C, strain mso1, stronger effect = lower value
  normalized growth: 0.991
Locus YNR052C, strain pop2, stronger effect = lower value
  normalized growth: 0.999
Locus YOL006C, strain TOP1, stronger effect = lower value
  normalized growth: 0.955
Locus YOL012C, strain htz1
  normalized growth: 1.02
Locus YOL147C, strain pex11, stronger effect = lower value
  normalized growth: 0.998
Locus YOR001W, strain rrp6, stronger effect = lower value
  normalized growth: 0.935
Locus YOR061W, strain CKA2, stronger effect = lower value
  normalized growth: 0.967
Locus YOR069W, strain VPS5, stronger effect = lower value
  normalized growth: 1
Locus YOR070C, strain gyp1, stronger effect = lower value
  normalized growth: 1.02
Locus YOR080W, strain dia2, stronger effect = lower value
  normalized growth: 0.98
Locus YOR083W, strain WHI5, stronger effect = lower value
  normalized growth: 1.04
Locus YOR106W, strain vam3, stronger effect = lower value
  normalized growth: 1.02
Locus YOR136W, strain idh2, stronger effect = lower value
  normalized growth: 0.971
Locus YOR144C, strain elg1, stronger effect = lower value
  normalized growth: 0.964
Locus YOR184W, strain ser1, stronger effect = lower value
  normalized growth: 0.95
Locus YOR231W, strain MKK1, stronger effect = lower value
  normalized growth: 0.982
Locus YOR265W, strain rbl2, stronger effect = lower value
  normalized growth: 1.01
Locus YOR270C, strain vph1, stronger effect = lower value
  normalized growth: 0.841
Locus YOR290C, strain snf2, stronger effect = lower value
  normalized growth: 1.03
Locus YOR316C, strain cot1, stronger effect = lower value
  normalized growth: 0.989
Locus YPL051W, strain arl3, stronger effect = lower value
  normalized growth: 0.979
Locus YPL078C, strain atp4, stronger effect = lower value
  normalized growth: 1.02
Locus YPL106C, strain sse1, stronger effect = lower value
  normalized growth: 1.02
Locus YPL240C, strain hsp82, stronger effect = lower value
  normalized growth: 0.984
Locus YPL241C, strain CIN2, stronger effect = lower value
  normalized growth: 0.985
Locus YPL256C, strain CLN2, stronger effect = lower value
  normalized growth: 0.993
Locus YPR119W, strain clb2, stronger effect = lower value
  normalized growth: 0.998
Locus YPR141C, strain kar3, stronger effect = lower value
  normalized growth: 0.983
Locus YPR163C, strain tif3, stronger effect = lower value
  normalized growth: 0.986
Locus YPR167C, strain met16, stronger effect = lower value
  normalized growth: 0.988
Strain wtn01, stronger effect = lower value
  normalized growth: 0.972
